According to PubChem BioAssay (NCATS):
Active and inactive are the calls of the source. Entries that show only a call come without a potency. Calls follow the shape of the dose curve; as a rule, active = well fitted inhibition curve with a large enough effect; inconclusive = small, poorly fitted or top-dose-only effect; inactive = flat fitted curve, though single readings scatter. *1 amine or outer side, *2 acyl side, *3 side chain or, on linkers, in order; H or OH if unused. Where a SMILES comes first, the peptide text is derived from it. Bridges are numbered along the chain shown (N, C = ends). [ ]: non-standard residue; d: D form. The star is where a group is joined. pTerphenylCO(4''-OnC5H11) = CCCCCOc1ccc(-c2ccc(-c3ccc(C(=O)*)cc3)cc2)cc1; Orn(4R-OH,5R-OH) = O=C([C@H](C[C@@H](O)[C@@H](O)N[*:3])N[*:1])[*:2]; hTyr(3S-OH,4S-OH) = N[C@H](C(=O)O)[C@H](O)[C@@H](O)c1ccc(O)cc1; Pro(3S-OH,4S-Me) = C[C@H]1CN[C@H](C(=O)O)[C@H]1O; Hyp = O=C(O)[C@@H]1C[C@@H](O)CN1

Molecular target: Luciferin 4-monooxygenase (Photinus pyralis) (UniProt P08659)
Assay: Primary firefly luciferase (FLuc) qHTS assay for identification of artifact compounds. (AID 1845220); also: nearly all actives have a fitted effect of over 60% in size
Conditions: purified firefly luciferase, luminescence, 5 min; series mostly up to 54.1 µM
Summary of the method: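 Cell-free, 1536-well qHTS. Buffer pH 7.6 with 0.01% Tween-20 and 0.05% BSA; 10 uM D-luciferin, 10 uM ATP; 10 nM P. pyralis luciferase; luminescence after 5 min.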

SMILES	Potency
C=C1CCC[C@]2(C)CC/C(=C(/CO)C(=O)OC)C[C@@H]12	inactive
CC(C)C[C@@H]1NC(=O)[C@@H]2C[C@@]34C[C@@H]5[C@@]6(C)CCCC(C)(C)C6CC[C@@]5(C)N(c5ccccc53)[C@H]4N2C1=O (some centres not stated)	inactive
COc1cc(F)c(F)c(Nc2ccc(I)cc2F)c1NS(=O)(=O)C1(CC(O)CO)CC1 (configuration not stated)	inactive
CCC1C(=O)N(C)c2cnc(Nc3ccc(C(=O)NC4CCN(C)CC4)cc3OC)nc2N1C1CCCC1 (configuration not stated)	inactive
N#Cc1ccc(Nc2nc(-c3ccc(O)cc3O)cs2)cc1C(F)(F)F	inactive
C=C(NC(=O)C(=C)NC(=O)c1csc(C2=NC3c4csc(n4)C4NC(=O)c5csc(n5)C(C(C)(O)C(C)O)NC(=O)C5CSC(=N5)/C(=C/C)NC(=O)C(C(C)O)NC(=O)c5csc(n5)C3(CC2)NC(=O)C(C)NC(=O)C(=C)NC(=O)C(C)NC(=O)C(C(C)CC)NC2C=Cc3c(C(C)O)cc(nc3C2O)C(=O)OC4C)n1)C(N)=O (configuration not stated)	inactive
CN(C)C(CCOc1cccc2ccccc12)c1ccccc1 (configuration not stated)	inactive
CN1CCC(c2cn(C)c3ccc(OS(=O)(=O)c4c(F)cccc4F)cc23)CC1	inactive
CC[C@H]1OC(=O)[C@H](C)[C@@H](O[C@H]2C[C@@](C)(OC)[C@@H](O)[C@H](C)O2)[C@H](C)[C@@H](O[C@H]2O[C@H](C)C[C@H](N(C)C)[C@H]2O)[C@](C)(O)C[C@@H](C)C(=O)[C@H](C)[C@@H](O)[C@]1(C)O	inactive
COc1ccc2[nH]c(=O)c3c(c2c1)OC(C)(C)C=C3	inactive
CC(C)(C)Oc1ccc(OCC2Cc3ccccc3CN2C(=O)c2cccc3ccccc23)cc1 (configuration not stated)	inactive
Cn1ncc(Cl)c1-c1cc(C(=O)N[C@H](CN)Cc2ccc(F)c(F)c2)oc1Cl	inactive
C=C1/C(=C/C=C2\CCC[C@]3(C)[C@@H]([C@H](C)/C=C/[C@H](O)C4CC4)CC[C@@H]23)C[C@@H](O)C[C@@H]1O	inactive
CN1CCC(NC(=O)c2cc(-c3c(O)cc(O)cc3Oc3ccc([N+](=O)[O-])cc3)on2)CC1	inactive
Cc1c(Cl)cccc1S(=O)(=O)Nc1nc(NCCc2ccccc2)nc2c1CN(Cc1ccccc1)CC2	inactive
O=c1cc(NCCCN[C@@H]2CCOc3c(Br)cc(Br)cc32)[nH]c2ccsc12	inactive
COCC(c1ccc(C(F)(F)F)cc1)N1CCN(C2(C)CCN(C(=O)c3c(C)ncnc3C)CC2)CC1C (configuration not stated)	inactive
Cc1cc(-c2cnc(N)c3c(-c4ccc5scnc5c4)csc23)n(C)n1	inactive
Cc1cc2c(F)c(Oc3ncnn4cc(OCC(C)OC(=O)C(C)N)c(C)c34)ccc2[nH]1 (configuration not stated)	inactive
C=C1/C(=C/C=C2\CCC[C@@]3(C)C2CCC3[C@H](C)/C=C/[C@@H](O)C2CC2)C[C@@H](O)C[C@@H]1O (some centres not stated)	inactive
CCC/C=C/c1cc2c(C=O)c(O)c(CC=C(C)C)cc2o1	inactive
COc1cc(/C=C/C(=O)NCCn2c(C(F)(F)F)cc3ccccc32)cc(OC)c1OC	inactive
CCN(CC)CCCS(=O)(=O)N[C@H](CCc1ccccc1)c1nc(Cc2ccc(Br)cc2)no1	inactive
NC(=O)c1cnc(N[C@@H]2CCCC[C@H]2N)nc1Nc1cccc(-n2nccn2)c1	inactive
CC#CCn1c(N2CCCC(N)C2)nc2c1c(=O)n(Cc1nc(C)c3ccccc3n1)c(=O)n2C (configuration not stated)	inactive
CCCCCOc1ccc(-c2ccc(-c3ccc(C(=O)N[C@H]4C[C@@H](O)[C@@H](O)NC(=O)[C@@H]5[C@@H](O)[C@@H](C)CN5C(=O)[C@H]([C@@H](C)O)NC(=O)[C@H]([C@H](O)[C@@H](O)c5ccc(O)cc5)NC(=O)[C@@H]5C[C@@H](O)CN5C(=O)[C@H]([C@@H](C)O)NC4=O)cc3)cc2)cc1 ({pTerphenylCO(4''-OnC5H11)}-[Orn(4R-OH,5R-OH)]T[Hyp][hTyr(3S-OH,4S-OH)]T[Pro(3S-OH,4S-Me)]; lactam 1-C)	inactive
C=CC(C)(O)CC[C@@H]1[C@@]2(C)CCCC(C)(C)C2CC[C@@]1(C)O (some centres not stated)	inactive
